Measurements published in PubChem BioAssay.
A number with no mark means an inactive call. For part of these data: Results with a measured potency or affinity are listed apart. Calls of active or inactive are those of the source. Unless noted, how the calls were made is not given here.

What was measured:
[1] = antimalarial activity against Dd2 strain (AID 2302;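 active means growth inhibition above 50% at the single 2 µM test dose, taken to imply half-maximal potency below 2 µM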;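 further: 0% = DMSO untreated growth and 100% = chloroquine plus artemisinin killed control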); conditions: P. falciparum Dd2 in RBCs, LDH growth readout, 72 h; at 2 µM; active compounds read high
[2] = HepG2 cytotoxicity, primary screen, cytotoxicity control for P. falciparum antimalarial project, cell-based, ATP luminescence (AID 2303;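 active means inhibition above 50%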;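 further: 0% = DMSO wells and 100% = digitonin-killed cells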); conditions: HepG2 viability, 24-48 h, at 10 µM, active compounds read high
[3] = target: L-lactate dehydrogenase (Plasmodium falciparum (isolate CDC / Honduras)) (UniProt Q27743); experiment: PfLDH activity inhibition – cell lysate, 3D7 strain, counter-screen for P. falciparum growth inhibition project (AID 2304);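 further: 0% = vehicle and 100% = reference inhibitor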; conditions: P. falciparum 3D7 crude extract, LDH APAD/NBT absorbance; at 2 µM; active compounds read high
L-lactate dehydrogenase (Plasmodium falciparum (isolate CDC / Honduras)), sequence (Q27743 whole entry, looked up): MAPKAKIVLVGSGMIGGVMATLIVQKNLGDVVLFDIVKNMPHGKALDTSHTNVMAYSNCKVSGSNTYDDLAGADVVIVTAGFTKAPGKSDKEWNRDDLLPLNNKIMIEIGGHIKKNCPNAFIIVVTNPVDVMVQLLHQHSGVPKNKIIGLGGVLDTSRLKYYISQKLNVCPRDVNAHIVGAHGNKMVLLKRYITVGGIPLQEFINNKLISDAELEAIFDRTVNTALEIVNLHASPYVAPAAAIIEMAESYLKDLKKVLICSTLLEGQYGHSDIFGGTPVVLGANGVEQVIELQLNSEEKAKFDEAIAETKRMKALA

[4] = inhibition of 3D7 malaria parasite growth – strain 3D7 (AID 2306);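 further: 0% = DMSO wells and 100% = chloroquine plus artemisinin control wells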; conditions: P. falciparum 3D7 erythrocytic growth, LDH absorbance, 72 h; at 2 µM; active compounds read high
[5] = target: Calcium-dependent protein kinase 1 (Plasmodium falciparum (isolate 3D7)) (UniProt P62344); experiment: PfCDPK1 kinase inhibitors, biochemical, TCAMS library (AID 1159585; cut-off not given, nearly all actives have IC50 up to about 0.98 µM;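 further: inhibitors leave more ATP so luminescence rises with inhibition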); conditions: recombinant PfCDPK1, Kinase-Glo ATP depletion luminescence
Calcium-dependent protein kinase 1 (Plasmodium falciparum (isolate 3D7)), sequence (P62344 whole entry, looked up): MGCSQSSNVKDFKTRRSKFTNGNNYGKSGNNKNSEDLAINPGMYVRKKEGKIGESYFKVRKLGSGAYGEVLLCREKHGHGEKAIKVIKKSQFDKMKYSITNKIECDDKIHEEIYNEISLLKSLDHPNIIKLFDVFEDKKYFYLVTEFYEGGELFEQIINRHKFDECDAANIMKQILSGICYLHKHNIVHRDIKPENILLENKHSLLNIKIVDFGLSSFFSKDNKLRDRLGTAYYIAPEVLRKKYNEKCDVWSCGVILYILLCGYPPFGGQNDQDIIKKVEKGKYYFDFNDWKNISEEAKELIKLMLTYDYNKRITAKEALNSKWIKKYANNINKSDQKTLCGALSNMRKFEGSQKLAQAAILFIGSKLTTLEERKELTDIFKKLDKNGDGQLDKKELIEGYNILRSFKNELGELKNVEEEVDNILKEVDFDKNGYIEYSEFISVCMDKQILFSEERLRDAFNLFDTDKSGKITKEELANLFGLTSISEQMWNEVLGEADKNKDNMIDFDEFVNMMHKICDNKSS

[6] = target: Plasmodium falciparum protein kinase 6 (PK6, PF3D7_1337100) (UniProt Q8IDW1); experiment: PfPK6 kinase inhibitors, biochemical, TCAMS library (AID 1159586); conditions: recombinant PfPK6, Kinase-Glo ATP depletion luminescence
Plasmodium falciparum protein kinase 6 (PK6, PF3D7_1337100), sequence (Q8IDW1 1-305): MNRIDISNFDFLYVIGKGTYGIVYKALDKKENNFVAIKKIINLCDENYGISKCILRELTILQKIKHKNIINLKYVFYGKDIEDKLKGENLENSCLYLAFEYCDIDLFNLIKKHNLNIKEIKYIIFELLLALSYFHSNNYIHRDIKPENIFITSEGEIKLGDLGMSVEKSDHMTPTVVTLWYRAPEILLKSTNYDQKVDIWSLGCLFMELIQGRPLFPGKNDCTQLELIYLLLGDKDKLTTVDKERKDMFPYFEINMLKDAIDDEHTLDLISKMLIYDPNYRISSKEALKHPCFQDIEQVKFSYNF

[7] = target: Protein kinase 7 (PK7), Plasmodium falciparum 3D7 (PF3D7_0213400) (UniProt Q7YTF7); experiment: inhibition of Plasmodium PK7 catalytic activity – biochemical, TCAMS antimalarial set, Kinase-Glo luminescence (AID 1159587); conditions: recombinant PfPK7, Kinase-Glo ATP depletion luminescence
Protein kinase 7 (PK7), Plasmodium falciparum 3D7 (PF3D7_0213400), sequence (Q7YTF7 1-343): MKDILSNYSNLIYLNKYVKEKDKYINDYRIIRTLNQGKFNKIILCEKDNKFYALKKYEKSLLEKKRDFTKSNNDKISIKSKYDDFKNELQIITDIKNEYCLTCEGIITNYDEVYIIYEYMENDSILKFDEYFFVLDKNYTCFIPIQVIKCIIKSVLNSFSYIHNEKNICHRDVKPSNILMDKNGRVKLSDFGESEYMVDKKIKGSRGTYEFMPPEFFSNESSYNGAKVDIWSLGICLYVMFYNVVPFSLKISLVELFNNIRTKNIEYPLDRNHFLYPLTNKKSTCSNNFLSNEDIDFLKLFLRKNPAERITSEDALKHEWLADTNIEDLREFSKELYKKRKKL

[8] = target: Calcium-dependent protein kinase 4 (Plasmodium falciparum (isolate 3D7)) (UniProt Q8IBS5); experiment: PfCDPK4 kinase inhibitors, biochemical, TCAMS library (AID 1159588; cut-off not given, nearly all actives have IC50 up to about 0.91 µM); conditions: recombinant PfCDPK4, Kinase-Glo ATP depletion luminescence
Calcium-dependent protein kinase 4 (Plasmodium falciparum (isolate 3D7)), sequence (Q8IBS5 whole entry, looked up): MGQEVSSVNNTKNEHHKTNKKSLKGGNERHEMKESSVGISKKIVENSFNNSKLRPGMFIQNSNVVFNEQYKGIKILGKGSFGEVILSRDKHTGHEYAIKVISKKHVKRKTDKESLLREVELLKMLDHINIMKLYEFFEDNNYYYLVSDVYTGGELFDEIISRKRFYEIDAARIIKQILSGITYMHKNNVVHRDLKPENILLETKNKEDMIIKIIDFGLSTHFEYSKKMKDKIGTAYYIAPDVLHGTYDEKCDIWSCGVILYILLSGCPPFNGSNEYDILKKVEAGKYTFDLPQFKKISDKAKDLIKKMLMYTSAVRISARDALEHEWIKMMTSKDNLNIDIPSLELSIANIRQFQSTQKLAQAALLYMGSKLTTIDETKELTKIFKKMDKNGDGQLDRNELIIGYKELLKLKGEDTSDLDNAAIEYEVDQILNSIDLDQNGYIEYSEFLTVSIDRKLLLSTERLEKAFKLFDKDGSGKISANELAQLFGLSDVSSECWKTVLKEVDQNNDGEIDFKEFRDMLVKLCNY

| Compound | growth inhibition [1] | inhibition [2] | inhibition [3] | growth inhibition [4] | outcome [5] | outcome [6] | outcome [7] | outcome [8] |
| --- | --- | --- | --- | --- | --- | --- | --- | --- |
| OC(CNc1ccnc(Nc2cccc(OCCCN3CCOCC3)c2)n1)c1ccccc1 (stereo unspecified) | 25% | 48% | -4% | 97% (active) | inactive | inactive | inactive | inactive |
| COc1cc2c(cc1OC)CN(CCc1ccc(NC(=O)c3cc4cc(Cl)ccc4[nH]3)cc1)CC2 | 6% | 3% | 2% | 90% (active) | inactive | inactive | inactive | inactive |
| S=C(NCCN1CCOCC1)Nc1ccccc1 | 1% | 3% | 1% | 94% (active) | inactive | inactive | inactive | inactive |
| O=C(Nc1ccc(-c2cccc(-c3nc4ccc(C(F)(F)F)cc4[nH]3)c2)cc1)Nc1ccc(Cl)c(Cl)c1 | 23% | 42% | 7% | 98% (active) | inactive | inactive | inactive | inactive |
| O=C(/C=C/c1ccc(Cl)c(Cl)c1)N1CCC(CCN2CCC(c3c[nH]c4ccncc34)CC2)CC1 | 70% (active) | 13% | 2% | 101% (active) | inactive | inactive | inactive | inactive |
| NC1=NC2(CCCC2)N(c2ccc(Cl)cc2)C(N)=N1 | -1% | -8% | -6% | 97% (active) | inactive | inactive | inactive | inactive |
| Cc1cccc2[nH]c(-c3cccc(-c4cccc(C(=O)N5CCCCC5CN5CCC(O)C5)c4)c3)nc12 (stereo unspecified) | 71% (active) | 19% | -5% | 89% (active) | inactive | inactive | inactive | inactive |
| CCNc1cc(C)nc(Nc2ccccc2)n1 | 8% | 16% | -1% | 92% (active) | inactive | inactive | inactive | inactive |
| CCCCCOc1ccc(C(O)C(CCC(CN2CCCCCC2)C(O)c2ccc(OCCCCC)cc2)CN2CCCCCC2)cc1 (stereo unspecified) | 93% (active) | 99% (active) | 0% | 99% (active) | inactive | inactive | inactive | inactive |
| CS(=O)(=O)Nc1ccc2[nH]cc(C3CCN(CCCCCNC(=O)/C=C/c4ccc(Cl)c(Cl)c4)CC3)c2c1 | 0% | 1% | 5% | 101% (active) | inactive | inactive | inactive | inactive |
| c1cc(-c2ccc(CNC3CC3)cc2)cc(-c2nc3ccccc3[nH]2)c1 | 8% | 17% | 1% | 96% (active) | inactive | inactive | inactive | inactive |
| CCN(CCNC(=O)C1CCN(c2cc(-c3cccc(C)c3)ncn2)CC1)Cc1ccccc1 | 72% (active) | 24% | 2% | 83% (active) | inactive | inactive | inactive | inactive |
| COc1ccc2nc(C)cc(Nc3ccc(Oc4ccc5ccccc5c4Cl)c(Cl)c3)c2c1 | 98% (active) | 32% | 7% | 100% (active) | inactive | inactive | inactive | inactive |
| CCc1cn2c3c(cc(C(=O)N[C@@H](Cc4cccc(Cl)c4)[C@H](O)CNC4CCCCC4)cc13)N(C)S(=O)(=O)CC2 | 98% (active) | 12% | 2% | 97% (active) | inactive | inactive | inactive | inactive |
| CCN(CC)CCCCNc1cc(-c2[nH]c(-c3c(Cl)cccc3Cl)nc2-c2ccc3cc(OC)ccc3c2)ccn1 | 93% (active) | 23% | -5% | 95% (active) | inactive | inactive | inactive | inactive |
| Cc1ccc2[nH]c(-c3ccc(C(=O)NC4CCN(Cc5ccccc5)CC4)cc3)nc2c1C | 46% | 22% | -2% | 102% (active) | inactive | inactive | inactive | inactive |
| c1cc(-c2ccc(CNCCCN3CCOCC3)cc2)cc(-c2nc3ccccc3[nH]2)c1 | -1% | 26% | -2% | 100% (active) | inactive | inactive | inactive | inactive |
| C=C[C@H]1CN(CCCCCCC)CC[C@H]1CC(O)Cc1ccnc2cc(O)c(OC)cc12 (stereo partly specified) | 59% (active) | 7% | 1% | 95% (active) | inactive | inactive | inactive | inactive |
| CC1(C)N=C(N)N=C(N)C1c1ccc(Cl)cc1 (stereo unspecified) | -2% | 16% | 1% | 96% (active) | inactive | inactive | inactive | inactive |
| COc1ccc(Oc2ccc(-c3c(C)[nH]c(C)c(Cl)c3=O)cc2)cc1 | 97% (active) | -2% | -3% | 97% (active) | inactive | inactive | inactive | inactive |
| CN(Cc1ccccc1)C1CCN(c2cc(NC(=O)c3cccc(F)c3)ccn2)CC1 | 3% | 2% | -2% | 93% (active) | inactive | inactive | inactive | inactive |

| Compound | growth inhibition [1] | inhibition [2] | inhibition [3] | growth inhibition [4] | outcome [5] | outcome [6] | outcome [7] | outcome [8] |
| --- | --- | --- | --- | --- | --- | --- | --- | --- |
| N#Cc1ccc(NC(=O)c2ccc(C(=O)NCCCCN3CCC(c4ccc5c(c4OCCOC4CCCCO4)CCCC5)CC3)cc2)cc1 (stereo unspecified) | 97% (active) | 72% (active) | -6% | 99% (active) | inactive | inactive | inactive | inactive |
| CC(=O)OCCN1C(=O)c2ccc3c4c(ccc(c24)C1=O)C(=O)N(CCOC(C)=O)C3=O | 1% | 2% | 3% | 94% (active) | inactive | inactive | inactive | inactive |
| COc1cccc(CNC(=O)NC2CCN(c3ccnc(Nc4cc(OC)c(OC)c(OC)c4)n3)C2)c1 (stereo unspecified) | 84% (active) | 15% | -6% | 93% (active) | inactive | inactive | inactive | inactive |
| Oc1ccc(CCNc2nc(N/N=C/c3ccc(Cl)cc3)nc(N3CCNCC3)n2)cc1 | 68% (active) | 14% | 5% | 100% (active) | inactive | inactive | inactive | inactive |
| O=C(Nc1ccc(C(F)(F)F)cc1)c1cccc(S(=O)(=O)NC2CCN(CC3CCCCC3)CC2)c1 | 12% | 18% | -3% | 99% (active) | inactive | inactive | inactive | inactive |
| CC(C)C[C@@H](/C=N/N1CCOC1=O)NC(=O)[C@H](CC(C)C)NC(=O)c1ccc(OCCN2CCOCC2)cc1 | 87% (active) | 5% | 6% | 92% (active) | inactive | inactive | inactive | inactive |
| CC1CC1C(=O)NC1CCN(CC2(c3ccccc3)CCCCC2)CC1 (stereo unspecified) | 95% (active) | -1% | 0% | 97% (active) | inactive | inactive | inactive | inactive |
| O=C(NCCCCN1CCC(C(c2ccccc2)c2ccccc2)CC1)c1ccc(NC(=O)c2ccc(Cl)cc2)cc1 | 47% | 12% | -2% | 100% (active) | inactive | inactive | inactive | inactive |
| COc1cc(-c2nc(-c3ccccc3)c(-c3ccc([N+](=O)[O-])cc3)[nH]2)cc(OC)c1O | 56% (active) | 7% | -3% | 98% (active) | inactive | inactive | inactive | inactive |
| O=C(CCCc1ccccc1)Nc1cccc(N2CCC(N3CCN(c4ccccc4O)CC3)CC2)c1 | 41% | 31% | -1% | 98% (active) | inactive | inactive | inactive | inactive |
| CN1CCC(NCc2cccc(-c3nn(C)c4nc(NC5CCCC5)ncc34)c2)CC1 | 44% | 1% | -2% | 98% (active) | inactive | inactive | inactive | inactive |
| COc1ccccc1-c1csc(C(=O)NC2CCCCN(Cc3ccc(C(C)(C)C)cc3)C2)c1 (stereo unspecified) | 8% | 13% | -5% | 99% (active) | inactive | inactive | inactive | inactive |
| c1cc(-c2ccc(CNCCCn3ccnc3)cc2)cc(-c2nc3ccccc3[nH]2)c1 | 100% (active) | 17% | 5% | 101% (active) | inactive | inactive | inactive | inactive |
| COc1ccccc1C1CCN(C2CCC(NC(=O)/C=C/c3ccc(F)c(F)c3)CC2)CC1 (stereo unspecified) | 9% | 49% | 1% | 94% (active) | inactive | inactive | inactive | inactive |
| CCOc1ccc(-c2nonc2NC(=O)c2ccccc2F)cc1OCC | 100% (active) | -8% | 0% | 90% (active) | inactive | inactive | inactive | inactive |
| CCCCCCOc1ccc(C(=O)N(Cc2ccccc2)c2c(-c3ccccc3)nc3cc(C)ccn23)cc1 | 96% (active) | -8% | 3% | 95% (active) | inactive | inactive | inactive | inactive |
| O=C(/C=C/c1ccc(Cl)c(Cl)c1)NC1CCN(Cc2ccc(O)cc2)C1 (stereo unspecified) | 4% | 15% | -1% | 97% (active) | inactive | inactive | inactive | inactive |
| Cc1ccc2c(c1[N+](=O)[O-])N=NCC2Oc1ccccc1 (stereo unspecified) | 19% | 16% | -4% | 91% (active) | inactive | inactive | inactive | inactive |
| COC(=O)C(=C(C)C)N1C(=O)[C@@H](NC(=O)OCc2ccccc2)[C@H]1SS[C@@H]1[C@H](NC(=O)OCc2ccccc2)C(=O)N1C(C(=O)OC)=C(C)C | 96% (active) | 18% | -5% | 97% (active) | inactive | inactive | inactive | inactive |
| COc1ccc(S(=O)(=O)NC2CCN(c3ccc(C(F)(F)F)cc3NC(=O)OCC(C)C)CC2)cc1 | 13% | 19% | 3% | 85% (active) | inactive | inactive | inactive | inactive |
| CCC(C)Oc1ccc(CCCON2C(N)=NC(N)=NC2(C)C)cc1 (stereo unspecified) | 95% (active) | 65% (active) | -8% | 92% (active) | inactive | inactive | inactive | inactive |
